The campaign covered roughly 16,000 compounds. About 5,800 (36%) were called active. Inconclusive results (about 23%) are left out. The list shows a part of the results. A number with no mark means an inactive call. The call rests on the fitted dose curve; in most records, active means well fitted curve in the direction sought with a large enough effect; inconclusive means small, poorly fitted or top-dose-only effect, or effect the other way; inactive means no such curve, though single readings can be large or run the other way.
Biological target: Cytochrome P450 2C19 (Homo sapiens) (UniProt P33261)
Experiment: Cytochrome panel assay with activity outcomes
Conditions: recombinant CYP, pro-luciferin dealkylation, luminescence, p450-cyp2c19; series mostly up to 57.1 µM
On the % scale 0 is the no-effect control and ±100 the full control effect.

Sequence of Cytochrome P450 2C19 (Homo sapiens) (P33261 whole entry, looked up): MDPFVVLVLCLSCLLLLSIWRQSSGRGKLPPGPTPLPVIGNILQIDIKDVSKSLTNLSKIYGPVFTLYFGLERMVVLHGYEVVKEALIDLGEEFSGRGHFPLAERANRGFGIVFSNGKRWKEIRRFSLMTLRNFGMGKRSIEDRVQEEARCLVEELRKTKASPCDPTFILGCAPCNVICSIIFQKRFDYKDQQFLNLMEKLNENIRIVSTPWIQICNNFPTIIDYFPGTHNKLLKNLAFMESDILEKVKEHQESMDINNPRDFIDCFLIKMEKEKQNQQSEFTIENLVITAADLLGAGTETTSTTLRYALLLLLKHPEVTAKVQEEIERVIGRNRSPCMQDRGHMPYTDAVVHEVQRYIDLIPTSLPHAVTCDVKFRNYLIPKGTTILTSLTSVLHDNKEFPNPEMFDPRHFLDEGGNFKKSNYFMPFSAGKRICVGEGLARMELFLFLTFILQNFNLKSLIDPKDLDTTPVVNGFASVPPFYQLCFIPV

Compound | AC50 | activity, negative = inhibition
CC1CCCC(NC(=O)C2CCN(S(=O)(=O)N3CCOCC3)CC2)C1C (configuration not stated) | inactive | –
COC(=O)N1CCC[C@@]2(CCN(c3ccncc3)C2)C1 | inactive | –
COc1ccc(NC(=O)CN2c3cccc4cccc(c34)S2(=O)=O)cc1 | 10 µM (active) | –
Nc1ncc(-c2ccccc2)n1CC1CCCO1 (configuration not stated) | 5.62 µM (active) | –
C=CCN(CC=C)C(=O)C(=O)c1cc(C)n(-c2ccc([N+](=O)[O-])cc2)c1C | 0.126 µM (active) | –
O=[N+]([O-])c1cccc(-c2nc(-c3cccs3)c(-c3cccs3)[nH]2)c1 | 3.16 µM (active) | –
O=C(NCc1ccccc1)C12CN(Cc3ccccc3)CC1C(c1cccc([N+](=O)[O-])c1)=NO2 (configuration not stated) | 2.51 µM (active) | –
COc1ccc(/C=C(\C#N)C(N)=O)c(OC)c1 | – | 6.18% [at 11.4 µM]
CC(N)=NCCCC[C@H](N)C(=O)O | inactive | –
CN(C)Cc1ccccc1-c1cc(N(C)Cc2ccco2)ncn1 | inactive | –
CCOC(=O)CCN1C(=O)[C@H]2[C@@H]3[C@H](O)[C@H](O)CC(=O)[C@H]3CC[C@H]2C1=O | – | -31.9% [at 11.4 µM]
CC(=O)CSc1nnc(Cc2ccc([N+](=O)[O-])cc2)o1 | 7.08 µM (active) | –
CN1C(=C2C(=O)OC(C)(C)OC2=O)Sc2ccccc21 | 1 µM (active) | –
COc1ccccc1/C=C/C(=O)c1ccc(Cl)cc1 | 2.24 µM (active) | –
Cc1nc(SCC(=O)Nc2ccc3c(c2)OCCO3)c2oc3ccccc3c2n1 | 0.562 µM (active) | –
CCC(NC(=O)C1(C)CC1(Br)Br)c1ccc(C)cc1 (configuration not stated) | 2.51 µM (active) | –
CO[C@@H]1/C=C\CC(=O)N[C@@H](C)C(=O)OC[C@H](NS(=O)(=O)c2ccc(C)cc2)[C@H](C)/C=C\CC(=O)OC[C@H]1C | – | -0.432% [at 11.4 µM]
NS(=O)(=O)c1cccc2c1c([N+](=O)[O-])cc1[nH]c(=O)c(=O)[nH]c12 | inactive | –
CCCCNC(=O)C(=O)NC(C)CCc1ccccc1 (configuration not stated) | 14.1 µM (active) | –
C[n+]1cc2c3c(ccc2c2ccc4cc5c(cc4c21)OCO5)OCO3 | 6.31 µM (active) | –
OCCN1CCN(CC/C=C2\c3ccccc3Sc3ccc(C(F)(F)F)cc32)CC1 | inactive | –
CC(=O)NC(Cc1ccc(F)cc1)C(=O)O (configuration not stated) | inactive | –
Nc1nc(Cl)nc2c1ncn2[C@@H]1O[C@@H](COP(=O)(O)OP(=O)(O)OP(=O)(O)O)[C@@H](O)[C@H]1O | inactive | –

Compound | AC50 | activity, negative = inhibition
CCOC(=O)c1c(C(C)(C)C)oc2ccc(O)cc12 | 3.98 µM (active) | –
O=C(O)CCC(=O)N1CCOc2ccc(Cl)cc21 | inactive | –
O=c1c(-c2ccc(F)cc2)nc2cncnc2n1-c1ccccc1 | inactive | –
Cc1ccc(COc2ccc(Br)cc2/C=N/O)cc1 | 1 µM (active) | –
CCOC(=O)C1=C(COc2ccc(F)cc2Cl)NC(=O)NC1c1cc(C)ccc1C (configuration not stated) | 7.08 µM (active) | –
c1csc(CNc2ncnc3ccc(-c4ccoc4)cc23)c1 | 6.31 µM (active) | –
COc1ccccc1NC(=O)CN1CCN(C2c3ccccc3-c3ccccc32)CC1 | 0.708 µM (active) | –
CCCS(=O)(=O)N1CCCC(C(=O)NCCCOC(C)C)C1 (configuration not stated) | inactive | –
N#Cc1ccccc1Sc1ccccc1N | 2.82 µM (active) | –
COc1ccc(/C=N/n2c(C)nnc2C)c(OC)c1 | inactive | –
OC(Cc1nc2ccccc2[nH]1)c1ccccc1Cl (configuration not stated) | 8.91 µM (active) | –
CCN1CCN(C(=S)c2ccc(Br)cc2)CC1 | 7.94 µM (active) | –
Cc1cn([C@H]2C[C@H](O)[C@@H](COC(N)=O)O2)c(=O)[nH]c1=O | – | 35.3% [at 11.4 µM]
O=c1[nH]cc(CS(=O)(=O)Cc2c[nH]c(=O)[nH]c2=O)c(=O)[nH]1 | – | 41% [at 11.4 µM]
Cc1cccc(Cc2c(C)nc3nc(SCC(=O)NCc4ccco4)nn3c2C)c1 | 5.01 µM (active) | –
Cn1c([N+](=O)[O-])cnc1COC(N)=O | – | -41.3% [at 25.6 µM]
C[C@@H](CSC(=N)N)C(N)=O | – | 27.2% [at 11.4 µM]
COc1cccc(C2C3=C(CC(C)(C)CC3=O)OC(N)=C2[N+](=O)[O-])c1 (configuration not stated) | 8.91 µM (active) | –
CN(C)CC/C=C1\c2ccccc2COc2ccccc21 | inactive | –
Cn1c(=O)cc(SCC(=O)NCCN2CCN(c3ccccc3F)CC2)c2cc(Cl)ccc21 | 11.2 µM (active) | –
CCOC(=O)N/N=C1/C[C@@H](O)[C@@H](O)[C@@H]2[C@@H]3C(=O)N(Cc4ccc5c(c4)OCO5)C(=O)[C@H]3CC[C@H]12 | – | -2.19% [at 11.4 µM]
CC(C)NC(=O)N1CC2(CCN(C(=O)c3ccncc3)CC2)C1 | inactive | –
Cn1cnc2c(NC3CCCC3)ncnc21 | inactive | –

Compound | AC50 | activity, negative = inhibition
C/C=C\C[C@H](C)[C@H](O)[C@H]1C(=O)N[C@@H](CC)C(=O)N(C)CC(=O)N(C)[C@@H](CC(C)C)C(=O)N[C@@H](C(C)C)C(=O)N(C)[C@@H](CC(C)C)C(=O)N[C@@H](C)C(=O)N[C@@H](C)C(=O)N(C)[C@@H](CC(C)C)C(=O)N(C)[C@@H](CC(C)C)C(=O)N(C)[C@@H](C(C)C)C(=O)N1C | inactive | –
CCOC(=O)C1CCCN(C(=O)c2sc3nc(-c4ccc(OC)cc4)cn3c2C)C1 (configuration not stated) | 7.94 µM (active) | –
Cc1ccc2nc(Cc3ccc(N)cc3)[nH]c2c1 | 3.55 µM (active) | –
COCCCNC(=O)c1c(N)n(/N=C/c2ccccn2)c2nc3ccccc3nc12 | 10 µM (active) | –
O=C(O)/C=C(/C(=O)O)[C@]12CCN3CC4=CCO[C@@H]5CC(=O)N[C@@H]1[C@H]5[C@H]4C[C@H]32 | – | -10% [at 11.4 µM]
COc1ccc(Oc2ncc3nc(C)c(=O)n(-c4ccc(OC)cc4)c3n2)cc1 | inactive | –
CNC(=O)Oc1ccc2c(c1)[C@@]1(C)CCN(C)[C@@H]1N2C | inactive | –
COCCNc1nc(-c2ccccc2C(F)(F)F)nc2ccccc12 | 20 µM (active) | –
CN(c1ccc(C(=O)NCC2CCCO2)cc1)S(=O)(=O)c1ccccc1 (configuration not stated) | inactive | –
O=C(Cn1cccc1C(=O)c1ccccc1)NCc1cccs1 | 2.82 µM (active) | –
Cc1nccn1C[C@@H]1CCc2c(c3ccccc3n2C)C1=O | – | -18.2% [at 25.6 µM]
FC(F)(F)c1cccc(NC(=S)Nc2ccc(Cl)cc2Cl)c1 | 0.282 µM (active) | –
O=C(NC(=S)N(Cc1ccccc1)Cc1ccccc1)c1ccccc1F | 2.24 µM (active) | –
CC(=O)OCCCN1c2ccccc2Nc2nnc(-c3ccccc3)cc21 | 7.08 µM (active) | –
COc1ccc(F)cc1S(=O)(=O)NC(Cc1ccccc1)C(N)=O (configuration not stated) | 7.08 µM (active) | –
CCN1CCN(CC(=O)N2c3ccccc3CC2C)CC1 (configuration not stated) | inactive | –
Cc1nc2ccccn2c1C(=O)CSc1ccccc1Cl | 2.82 µM (active) | –
CCC/C=C(\CCC)C(NS(=O)(=O)c1ccccc1)c1ccc(C(F)(F)F)cc1 (configuration not stated) | 7.94 µM (active) | –
CN(C)c1ccc(-c2cc(NCc3ccccc3)ncn2)cc1 | inactive | –
CC(=O)N1CCC2(CC1)CN(c1ccccn1)C2 | inactive | –
CN[C@@H]1NC(=O)c2ccccc2N1Cc1ccc(F)cc1 | – | -2.68% [at 11.4 µM]
O=C(CSc1cccc2cccnc12)OCC(=O)c1ccccc1 | 10 µM (active) | –
COc1ccc2cc(CCNC(=O)C3CC3)c(=O)[nH]c2c1 | inactive | –

Compound | AC50 | activity, negative = inhibition
COc1ccccc1CNc1nc(-c2ccc3c(c2)OCO3)nc2ccccc12 | 3.16 µM (active) | –
N#Cc1cccc(-c2ccc3ncnc(N4CCNCC4)c3c2)c1 | inactive | –
O=C(O)CN(CCN(CC(=O)O)CC(=O)O)CC(=O)O.[Mn] | – | -2.62% [at 11.4 µM]
N#Cc1nc(-c2cccs2)oc1NCc1ccccc1 | 1.58 µM (active) | –
Cc1cnc(NC(=O)CCCc2nc3ccccc3s2)s1 | 7.94 µM (active) | –
C[C@@H](CC(=O)O)[C@@H](N)C(=O)O | inactive | –
O=C(NC1CCCCC1)C1CC=CCC1C(=O)OCC(Cl)=C(Cl)Cl (configuration not stated) | 10 µM (active) | –
CC(N)=O | inactive | –
COCCn1c(=O)c(-c2cn(C)c3ccccc23)nc2cnc(Oc3cccc(Cl)c3)nc21 | inactive | –
Cc1cc(OC(=O)c2ccc(Cl)cc2)cc(=O)n1C | inactive | –
Cc1ccc(NC(=O)CCSc2nnc3ccccn23)cc1 | 0.794 µM (active) | –
CCOC(=O)Nc1ccc2c(c1)OCO2 | 20 µM (active) | –
COc1ccc(-c2coc3cc4oc(=O)cc(C)c4cc23)cc1F | 3.55 µM (active) | –
C/C(=N/NC(=O)c1cccs1)c1ccc(NC(=O)COc2ccc(Cl)cc2Cl)cc1 | 14.1 µM (active) | –
C[C@@H]1CCC[C@H](C)N1NC(=O)c1ccc(Cl)c(S(N)(=O)=O)c1 | – | 5.63% [at 25.6 µM]
CC(C)(C)c1nc(SCC(=O)Nc2ccc(N3CCOCC3)cc2)c2ccccc2n1 | 10 µM (active) | –
Nc1ccccc1CCCC(=O)O | – | -13.9% [at 11.4 µM]
N#CCCn1c(=O)c(-c2ccccc2)nc2cnc(Oc3cccc(Cl)c3)nc21 | inactive | –
COc1ccc(-n2c(=O)c(-c3ccc(Cl)cc3)nc3cnc(N4CCNCC4)nc32)cc1 | inactive | –
CCCN(CCc1ccccc1)[C@H]1CCc2c(O)cccc2C1 | inactive | –
CCCCNC(=O)CCC(=O)Nc1ccc2nc(N3CCOCC3)cc(C)c2c1 | 25.1 µM (active) | –
COc1cccc(C(=O)N(C)c2nnc(-c3ccncc3)s2)c1 | 0.0501 µM (active) | –
NCCCCN | inactive | –
